From the supplement of paper PMC9262897, “Low-cost anti-mycobacterial drug discovery using engineered E. coli” (Nature Communications, 2022)
Counter-ions that a name gives are not always drawn. ± gives the standard deviation of the averaged measurements.

Tested on: E. coli TESEC Mtb Alr
Experiment: growth (OD600 after 10 h); higher = more growth (less inhibition)
Settings: compound 0.1 mM
Description: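 TESEC Mtb Alr E. coli, or the Alr+ wild-type control, in 384-well plates with Prestwick library compounds at 0.1 mM and 1% DMSO, across arabinose induction levels of 1E3 to 1E7 nM. Growth is read as OD600 after 10 h at 37 °C in triplicate biological replicates.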

[1] = arabinose 1000 nM, raw OD600 reference: median of DMSO wells 0.294, cell-free background 0.041
[2] = arabinose 10000 nM, raw OD600 reference: median of DMSO wells 0.264, cell-free background 0.041
[3] = arabinose 100000 nM, raw OD600 reference: median of DMSO wells 0.201, cell-free background 0.041
[4] = arabinose 1000000 nM, raw OD600 reference: median of DMSO wells 0.193, cell-free background 0.041
[5] = arabinose 10000000 nM, raw OD600 reference: median of DMSO wells 0.146, cell-free background 0.041

SMILES	growth [1]	growth [2]	growth [3]	growth [4]	growth [5]
CNC(=C[N+](=O)[O-])NCCSCc1csc(CN(C)C)n1 [Nizatidine]	0.301 ± 0.018	0.274 ± 0.0044	0.21 ± 0.015	0.189 ± 0.0052	0.14 ± 0.0024
COCCc1ccc(OCC(O)CNC(C)C)cc1 (racemic) [Metoprolol-(+,-) (+)-tartrate salt]	0.306 ± 0.018	0.266 ± 0.014	0.203 ± 0.013	0.199 ± 0.0081	0.141 ± 0.0035
CC(=O)/N=c1/sc(S(N)(=O)=O)nn1C [Methazolamide]	0.301 ± 0.019	0.266 ± 0.0036	0.198 ± 0.019	0.193 ± 0.0042	0.138 ± 0.01
CC(C(=O)O)c1ccc2c(c1)Cc1cccnc1O2 (stereo not given) [Pranoprofen]	0.302 ± 0.013	0.271 ± 0.0097	0.192 ± 0.016	0.193 ± 0.0053	0.133 ± 0.0031
OCCN1CCN(CC/C=C2/c3ccccc3Sc3ccc(Cl)cc32)CC1 [Zuclopenthixol dihydrochloride]	0.257 ± 0.0079	0.176 ± 0.005	0.1981 ± 0.0017	0.0779 ± 0.0011	0.14 ± 0.0078
CC(=O)CC(c1ccc([N+](=O)[O-])cc1)c1c(O)c2ccccc2oc1=O (stereo not given) [Acenocoumarol]	0.298 ± 0.0045	0.2588 ± 0.0011	0.175 ± 0.0092	0.1675 ± 0.0012	0.139 ± 0.0017
C[N+](C)(C)CCOC(N)=O [Carbachol]	0.309 ± 0.014	0.284 ± 0.02	0.177 ± 0.0065	0.186 ± 0.006	0.164 ± 0.0027
CC(=O)O[C@]1(C(C)=O)CC[C@H]2[C@@H]3C=C(Cl)C4=CC(=O)CC[C@]4(C)[C@H]3CC[C@@]21C [Chlormadinone acetate]	0.156 ± 0.0078	0.0802 ± 0.014	0.148 ± 0.0022	0.0653 ± 0.0047	0.11 ± 0.0088
